HSP90 inh: blocks HSP90-mediated luciferase refolding in reticulocyte lysate. Rabbit reticulocyte lysate, luciferase refolding luminescence, 3 h. inhibition, % at 5.6 µM. actives 0.91% (n = 290,000). AID 1789;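 active = inhibition above the screen-wide mean plus 3 SD, computed separately per campaign, cut at about 16% in these data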;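 also: 0% = DMSO wells and 100% = 60 µM geldanamycin wells; inhibitors lower the luminescence because luciferase stays unfolded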
TROY signal inh: blocks TROY-dependent signaling in reporter cells | actives 0.98% (n = 360,000) | Q293 LMP1-TROYcd NF-kB luciferase reporter, 4 h | AID 1347056 | inhibition, % at 10 µM;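 active = compounds whose plate-normalised and pattern-corrected inhibition of the luciferase reporter signal at the single screening dose is 50% or more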
Platelet DG rel: modulates dense granule release in human platelets. human platelet-rich plasma, SFLLRN dense granule ATP release, luminescence. inhibition, %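 (compounds screened at 7.5 µM in platelet-rich plasma)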. actives 0.22% (n = 300,000). AID 1663;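 active = mean replicate score, as percent of positive control, at or above 50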
PPC-1+TRAIL kill: PPC-1 cancer cell killing with TRAIL present; AID 1443; actives 0.41% (n = 220,000); PPC-1 cells + TRAIL, ATPLite viability luminescence; cell killing (% activity), % at 4 µM or 5 µM;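 active = cell killing above 50% in the first pass at 4 µM, then a duplicate retest at 5 µM averaging 50% or more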;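 also: plate controls were cells with TRAIL plus DMSO for no effect and medium-only wells lacking cells for full effect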
TWEAK-Fn14 inh: inhibitors of TWEAK-Fn14 interaction signaling; inhibition, % at 10 µM; actives 2% (n = 360,000); TWEAK-stimulated Fn14 reporter cells, luciferase luminescence, 8 h; AID 1159606; in the data active = inhibition above about 50%
C8 TRAIL sens: caspase-8 TRAIL sensitization; NB7+C8 cells + TRAIL, ATPlite viability luminescence; inhibition (viability loss, TRAIL sensitization), % at 10 µM; actives 1% (n = 360,000); AID 624354;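 active = compounds causing at least 50% loss of cell viability in the single-dose screen, relative to plate controls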
HSP90 confirm: HSP90 inhibition, confirmation assay | shares compounds with HSP90 inh | rabbit reticulocyte lysate, luciferase refolding luminescence, 3 h | inhibition, % at 5.9 µM | actives 64% (n = 2,300) | AID 1846; in the data active = inhibition above about 18%;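 also: 0% = vehicle wells and 100% = reference inhibitor wells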
luciferase ctr: blocks native firefly luciferase in HSP90 counter-screen; purified native firefly luciferase, luminescence; inhibition, % at 5.9 µM; actives 48% (n = 2,300); AID 1847; shares compounds with HSP90 inh;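 active = inhibition above the mean inhibition of all tested sample wells plus 3 SD, cut at about 10% in these data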;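 also: 0% = DMSO with luciferase and 100% = wells lacking luciferase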
Target sequence (P08659 whole entry, looked up): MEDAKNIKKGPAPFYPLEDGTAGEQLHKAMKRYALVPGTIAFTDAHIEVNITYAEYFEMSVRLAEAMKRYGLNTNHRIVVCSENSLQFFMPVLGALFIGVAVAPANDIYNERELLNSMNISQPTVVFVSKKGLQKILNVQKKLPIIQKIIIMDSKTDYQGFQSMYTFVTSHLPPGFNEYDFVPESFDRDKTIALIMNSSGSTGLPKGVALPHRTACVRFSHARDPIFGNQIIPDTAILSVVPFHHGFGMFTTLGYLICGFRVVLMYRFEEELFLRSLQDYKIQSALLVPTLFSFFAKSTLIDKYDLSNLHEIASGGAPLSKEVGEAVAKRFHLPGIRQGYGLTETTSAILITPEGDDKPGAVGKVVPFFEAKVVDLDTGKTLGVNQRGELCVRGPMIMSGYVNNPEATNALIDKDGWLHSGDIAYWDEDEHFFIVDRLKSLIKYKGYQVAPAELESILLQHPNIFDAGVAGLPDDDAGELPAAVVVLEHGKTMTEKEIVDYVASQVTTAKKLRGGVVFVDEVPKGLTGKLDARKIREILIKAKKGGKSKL
* = called active by the depositor; x = no result shown. Hits are enriched below; roughly 3.5% of the tested compounds scored in any of these assays.

SMILES | HSP90 inh | TROY signal inh | Platelet DG rel | PPC-1+TRAIL kill | TWEAK-Fn14 inh | C8 TRAIL sens | HSP90 confirm | luciferase ctr
CCCc1cc(=O)oc2cc(OCc3ccc(C(=O)O)o3)ccc12 | 23* | -34 | 2 | x | -14 | -16 | 18* | -24
N#CCC(=O)Nc1ccc(C(=O)OCC(=O)c2ccc3c(c2)OCCO3)cc1 | 20* | 3 | 2 | 11 | 39 | -5 | 32* | -3
CC1CC(C)CN(C(=O)c2cc(S(=O)(=O)N3CCCCC3)ccc2Cl)C1 (stereo not drawn) | x | 1 | 6 | x | 12 | 9 | x | x
Nc1c(C(=O)Nc2ccccc2)nnn1-c1ccc2c(c1)OCCO2 | 24* | 32 | -39 | x | 56* | 46 | 45* | 31*
N/C(=N\OC(=O)/C=C/c1ccccc1Cl)c1ccncc1 | 31* | 27 | 9 | x | 39 | 8 | 2 | -19
CCC(CC)C1C(C#N)=C(N)Oc2n[nH]c(-c3ccccc3)c21 (stereo not drawn) | 18* | 23 | 0 | -2 | 24 | 32 | -8 | -2
COC(=O)c1sc(NC(=O)c2ccco2)nc1C | -3 | -23 | 3 | 2 | 12 | 12 | x | x
COC(=O)c1ccc(NC(=O)C(=O)c2c[nH]c3ccccc23)cc1 | -3 | -41 | 11 | x | -12 | -5 | x | x
CN1CCC(=NOc2ccc([N+](=O)[O-])cc2)CC1 | 1 | -55 | 1 | 18 | -20 | 2 | x | x
c1ccc(-c2nnc(-c3ccccn3)nc2NC2CCCCC2)cc1 | 22* | -5 | -5 | 2 | -17 | 11 | 16* | -12
CC1CCN(c2ccc(/C=N\Nc3nncn3N)cc2[N+](=O)[O-])CC1 | 60* | -8 | x | 21 | 3 | -5 | -4 | -8
O=C(N/N=C\c1ccc(CNS(=O)(=O)c2ccccc2)o1)C(=O)Nc1ccc(F)cc1 | -2 | -31 | 14 | 15 | -77 | -10 | x | x
CC(=O)c1cc2ccc(O)cc2oc1=O | 4 | 5 | 1 | 6 | -15 | 5 | x | x
Cc1ccc(-c2csc(NC(=O)c3ccc(Br)cc3)c2C(=O)O)cc1 | -4 | 25 | -2 | x | 47 | -13 | x | x
CCCCNC(=O)COC(=O)c1c2c(nc3ccccc13)CCC2 | 33* | 10 | 1 | x | 24 | 1 | 6 | -5
C=CCn1c(-c2cnn(-c3ccccc3)c2N)n[nH]c1=S | 9 | -6 | 13 | 33 | 7 | -1 | x | x
CCOC(=O)C1CCCN(C(=O)c2sc3nc(-c4ccc(OC)cc4)cn3c2C)C1 (stereo not drawn) | 46* | -12 | 6 | 3 | 8 | -6 | 45* | -7
Cc1cc(C)n2c(=O)c3ccc(Cl)cc3nc2c1C#N | -3 | -21 | 5 | -13 | -20 | -3 | x | x
CCNC(=S)Nc1ccc2cn[nH]c2c1 | -1 | 15 | 28 | 10 | 5 | -4 | x | x
COc1cccc(C(=O)O/N=C(\N)c2ccccn2)c1OC | 53* | 5 | 8 | x | 81* | 42 | 64* | 72*
CCN(CC)CCNc1cc(C)c(C#N)c2nc3ccccc3n12 | 3 | -7 | 10 | x | -31 | -12 | x | x
COC(=O)NCCOC(=O)N(O)c1ccc(Br)cc1 | 50* | -20 | -18 | 13 | -12 | 5 | 75* | -20
COc1ccc(C(CC(=O)O)NC(C)=O)cc1OC (stereo not drawn) | 18* | 3 | -7 | 6 | 9 | 9 | 4 | -8
Cc1ccc(C)c(S(=O)(=O)N2CCN(C(=O)[C@H](Cc3ccccc3)NC(=O)c3ccco3)CC2)c1 | x | 0 | x | x | 2 | -8 | x | x
CN(C)c1ccc(NC(=O)c2cnsn2)cc1 | 26* | 31 | 4 | 32 | 74* | 29 | 48* | 40*
CC(=O)N1CCOc2ccc(S(=O)(=O)NCCc3cccc(C)c3)cc21 | 2 | 4 | 16 | x | -2 | -4 | x | x
C=CCn1c(C)cc(C(=O)CSc2nc3ccccc3[nH]2)c1C | 32* | 25 | -5 | 29 | 80* | 46 | 62* | 63*
COc1cccc(NC(=O)Cn2nnc(C(=O)NCc3ccc4c(c3)OCO4)c2N)c1 | -2 | -4 | -7 | x | -19 | -9 | x | x
O=C(C[C@H]1C=C[C@@H](NS(=O)(=O)c2ccccc2)[C@@H](CO)O1)NCc1ccc(Cl)c(Cl)c1 | x | x | x | x | x | -8 | x | x
